Source: PubChem BioAssay (NCATS)
Records with an inconclusive call do not appear. Active and inactive are the calls of the source. The call rests on the fitted dose curve; in most records, active means well fitted curve in the direction sought with a large enough effect; inconclusive means small, poorly fitted or top-dose-only effect, or another doubt; inactive means no such curve, though single readings can be large; an effect the other way counts as inactive or inconclusive.

Tests used:
[1] = Cell Viability - LYMP2-005 (AID 967); further: series mostly up to about 92 µM
Procedure, shortened: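 qHTS viability screen in LYMP2-005 cells: 24 h at 37 C with compound, ATP luminescence via CellTiter-Glo, AC50 from Hill curves.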

[2] = Cell Viability - LYMP2-009 (AID 968); further: series mostly up to about 92 µM; nearly all actives have a fitted effect of over 55% in size
[3] = Cell Viability - LYMP2-011 (AID 969);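 further: cells exposed to compound for 24 hours; nearly all actives have a fitted effect of over 60% in size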
Procedure, shortened: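 Luminescent ATP read-out (CellTiter-Glo, 30 min RT) after 24 hr compound exposure at 37 C in human lymphoblastoid cells, 2500 cells/well. Decreasing ATP indicates cytotoxicity; AC50 from standard Hill fit.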

[4] = Cell Viability - LYMP2-013 (AID 970); further: series mostly up to about 92 µM; nearly all actives have a fitted effect of over 55% in size
Procedure, shortened: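 CellTiter-Glo luminescence (cellular ATP) read after 30 min at RT. Cells: human lymphoblastoid line, 2500/well, 24 hr compound exposure at 37 C. Tetraoctylammonium bromide positive control; AC50 via standard Hill fit of qHTS titrations.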

[5] = Cell Viability - LYMP2-015 (AID 971); further: nearly all actives have a fitted effect of over 55% in size
Procedure, shortened: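 qHTS cytotoxicity: 2500 cells/well, 5 hr 37 C, compound 24 hr 37 C, CellTiter-Glo 30 min RT, luminescence. Loss of ATP = toxicity; AC50 via standard Hill fit.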

[6] = Cell Viability - LYMP2-017 (AID 972);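 further: series mostly up to about 92 µM; cells exposed to compound for 24 hours at 37 °C; nearly all actives have a fitted effect of over 55% in size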
Procedure, shortened: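 Luminescent ATP read-out (CellTiter-Glo, 30 min RT) reports viable cell number. Cells: human lymphoblastoid line, 2500 per well, 5 hr preincubation, 24 hr compound exposure at 37 C. AC50 is derived from qHTS concentration-response data using the standard Hill model.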

[7] = Cell Viability - LYMP2-019 (AID 973); further: nearly all actives have a fitted effect of over 55% in size
Procedure, shortened: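 qHTS, 1536-well; 2500 cells/well; 5 hr pre-incubation, 24 hr compound exposure, 37 C; CellTiter-Glo added, 30 min RT; luminescence read; AC50 via standard Hill equation.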

[8] = Cell Viability - LYMP2-021 (AID 974)
Procedure, shortened: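 ATP luminescence (CellTiter-Glo, 30 min RT) after 24 h compound exposure at 37 C; 2500 human lymphoblastoid cells/well, 5 h settle beforehand. Cytotoxicity = concentration-dependent ATP drop, AC50 by Hill fit.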

[9] = Cell Viability - LYMP2-023 (AID 975)
Procedure, shortened: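 CellTiter-Glo luminescence after 30 min at room temperature; decrease in intracellular ATP reflects toxicity. Cells: human lymphoblastoid line, 2500/well, 24 hr compound exposure at 37 C. AC50 fitted to standard Hill equation from concentration-response.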

[10] = Cell Viability - LYMP2-025 (AID 976); further: series mostly up to about 92 µM
Procedure, shortened: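 CellTiter-Glo luminescence (cellular ATP) after 24 h compound exposure at 37 C; LYMP2-025 human lymphoblastoid cells, 2500/well, complete medium. Tetraoctylammonium bromide positive control. AC50 by Hill equation fit of qHTS concentration-response.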

Measured: Potency

ClCCl
inactive: all assays above

CC=O
inactive: all assays above

Cc1ccc(S(=O)(=O)NC2CCCCC2)cc1
inactive: all assays above

CCNS(=O)(=O)c1ccc(C)cc1
inactive: all assays above

CC(C)CO
inactive: all assays above

Nc1ccc(Cl)cc1[N+](=O)[O-]
inactive: all assays above

C=Cc1ccccn1
inactive: all assays above

C1CCC2OC2C1 (stereo not given)
inactive: all assays above

COC(=O)CCCC(=O)OC
inactive: all assays above

c1ccc2[nH]cnc2c1
inactive: all assays above

CC(=O)C1(C)CC2=C(CCCC2(C)C)CC1C (stereo not given)
inactive: all assays above

CCCCC=O
inactive: all assays above

CCOCCOCC
inactive: all assays above

O=C(O)c1ccccc1Cl
inactive: all assays above

C=Cc1ccc(C=C)cc1
inactive: all assays above

O=Cc1ccc(CO)o1
inactive: all assays above

CCC1CO1 (stereo not given)
inactive: all assays above

O=Cc1ccccc1Cl
inactive: all assays above

Cc1c(C(=O)O)cccc1[N+](=O)[O-]
inactive: all assays above

Nc1cc(S(=O)(=O)O)ccc1O
inactive: all assays above

CCCCC(CC)COC(=O)CCCCC(=O)OCC(CC)CCCC (stereo not given)
inactive: all assays above

O=Cc1ccc(C(=O)O)cc1
inactive: all assays above

Cc1ccc(C#N)cc1
inactive: all assays above

C=C(C)C(N)=O
inactive: all assays above

CC(=C/C=C/C(C)=C/C=C/C=C(C)/C=C/C=C(C)/C=C/C(=O)O)/C=C/C(=O)O
inactive: all assays above

Cc1ccccc1C=O
inactive: all assays above

FB(F)F
inactive: all assays above

Nc1cccc(C(F)(F)F)c1
inactive: all assays above

CC(C)(c1cc(Br)c(OCC(Br)CBr)c(Br)c1)c1cc(Br)c(OCC(Br)CBr)c(Br)c1 (stereo not given)
inactive: all assays above

C=CCn1c(=O)n(CC=C)c(=O)n(CC=C)c1=O
inactive: all assays above

C=CC(=O)OCCCC
inactive: all assays above

OC/C(Br)=C(\Br)CO
inactive: all assays above

NCCCCCCN
inactive: all assays above

CCNc1cc(O)ccc1C
inactive: all assays above

CC(=O)c1ccccc1[N+](=O)[O-]
inactive: all assays above

FC(F)(F)c1cccc(Cl)c1
inactive: all assays above

CCOc1cc(OCC)c(C(C)=O)cc1OCC
inactive: all assays above

COc1ccc(N=[N+]([O-])c2ccc(OC)cc2)cc1
inactive: all assays above

C=C(C)OC(C)=O
inactive: all assays above

Cc1ccc(C)c(N)c1
inactive: all assays above

CC(=O)c1ccccn1
inactive: all assays above

COC(=O)CS
inactive: all assays above

CC(C)C(C)C
inactive: all assays above

O=C1OC(=O)c2c(Cl)c(Cl)c(Cl)c(Cl)c21
inactive: all assays above

CC(C)(C)OCC1CO1 (stereo not given)
inactive: all assays above

CC(=O)Nc1ccccc1C
inactive: all assays above

COc1ccc(N)c(OC)c1
inactive: all assays above

CCCCC(CC)C(=O)O (stereo not given)
inactive: all assays above

OCCO
inactive: all assays above

CC1CCCO1 (stereo not given)
inactive: all assays above

NC(=O)c1ccccc1[N+](=O)[O-]
inactive: all assays above

Cc1ccc2nc(-c3ccc(N)cc3)sc2c1S(=O)(=O)O
inactive: all assays above

CCOCCO
inactive: all assays above

CCC(C)(C)OC
inactive: all assays above

CCOc1ccccc1N
inactive: all assays above

CC(=O)c1cc(C)oc1C
inactive: all assays above
